Results on 20 compounds are retold here after PubChem BioAssay.

Each structure is given as a SMILES string. Unmarked numbers belong to inactive results. For some of these results: Entries with a potency or affinity are not part of this list. Active and inactive are the calls of the source. Unless noted, the rule behind the calls is not given here.

Assay [1] can be described thus: antimalarial activity against Dd2 strain (AID 2302;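 active = growth inhibition above 50% at the single 2 µM test dose, taken to imply half-maximal potency below 2 µM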;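 note: 0% = DMSO untreated growth and 100% = chloroquine plus artemisinin killed control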). As to conditions: P. falciparum Dd2 in RBCs, LDH growth readout, 72 h; at 2 µM; hits give high values.
A short description of assay [2]: human hepatoma cell viability loss – ATP luminescence, cytotoxicity control for P. falciparum antimalarial project, primary screen (AID 2303;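 active = inhibition above 50%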;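 note: 0% = DMSO wells and 100% = digitonin-killed cells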). Conditions: HepG2 viability, 24-48 h, at 10 µM, hits give high values.
In assay [3] the target is L-lactate dehydrogenase (Plasmodium falciparum (isolate CDC / Honduras)) (UniProt Q27743). Nature of the assay: PfLDH activity inhibition – cell lysate, 3D7 strain, counter-screen for P. falciparum growth inhibition project (AID 2304).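 Note: 0% = vehicle and 100% = reference inhibitor.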 Conditions: P. falciparum 3D7 crude extract, LDH APAD/NBT absorbance; at 2 µM; hits give high values.
Chain of L-lactate dehydrogenase (Plasmodium falciparum (isolate CDC / Honduras)) (Q27743 whole entry, looked up): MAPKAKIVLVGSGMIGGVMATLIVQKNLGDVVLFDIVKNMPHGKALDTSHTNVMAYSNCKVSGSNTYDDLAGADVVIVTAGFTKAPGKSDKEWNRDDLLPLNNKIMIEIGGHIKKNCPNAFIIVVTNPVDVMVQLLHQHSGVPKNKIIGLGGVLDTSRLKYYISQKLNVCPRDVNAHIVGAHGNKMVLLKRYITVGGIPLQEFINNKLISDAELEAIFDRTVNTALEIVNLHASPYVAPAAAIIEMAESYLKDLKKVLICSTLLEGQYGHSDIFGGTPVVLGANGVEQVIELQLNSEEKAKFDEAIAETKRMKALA
Assay [4] can be described thus: inhibition of 3D7 malaria parasite growth – strain 3D7 (AID 2306).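 Note: 0% = DMSO wells and 100% = chloroquine plus artemisinin control wells.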 As to conditions: P. falciparum 3D7 erythrocytic growth, LDH absorbance, 72 h; at 2 µM; hits give high values.
Assay [5] has as its target Calcium-dependent protein kinase 1 (Plasmodium falciparum (isolate 3D7)) (UniProt P62344). The experiment in a line: PfCDPK1 kinase inhibitors, biochemical, TCAMS library (AID 1159585; cut-off not given, nearly all actives have IC50 up to about 0.98 µM;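 note: inhibitors leave more ATP so luminescence rises with inhibition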). Conditions: recombinant PfCDPK1, Kinase-Glo ATP depletion luminescence.
For assay [6], the target named is Plasmodium falciparum protein kinase 6 (PK6, PF3D7_1337100) (UniProt Q8IDW1). Nature of the assay: PfPK6 kinase inhibitors, biochemical, TCAMS library (AID 1159586). Conditions: recombinant PfPK6, Kinase-Glo ATP depletion luminescence. For orientation: Kinase-Glo measures the ATP left after a reaction by luminescence.
Chain of Plasmodium falciparum protein kinase 6 (PK6, PF3D7_1337100) (Q8IDW1 1-305): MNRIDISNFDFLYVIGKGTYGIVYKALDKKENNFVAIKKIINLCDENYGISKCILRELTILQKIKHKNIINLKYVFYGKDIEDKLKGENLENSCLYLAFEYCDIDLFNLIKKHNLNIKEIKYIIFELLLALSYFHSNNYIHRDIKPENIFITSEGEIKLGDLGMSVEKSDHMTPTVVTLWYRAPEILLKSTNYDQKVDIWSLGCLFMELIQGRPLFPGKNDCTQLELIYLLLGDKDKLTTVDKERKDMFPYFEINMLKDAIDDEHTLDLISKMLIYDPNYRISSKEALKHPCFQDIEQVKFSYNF
For assay [7], the target named is Protein kinase 7 (PK7), Plasmodium falciparum 3D7 (PF3D7_0213400) (UniProt Q7YTF7). Nature of the assay: inhibition of Plasmodium PK7 catalytic activity – biochemical, TCAMS antimalarial set, Kinase-Glo luminescence (AID 1159587). Conditions: recombinant PfPK7, Kinase-Glo ATP depletion luminescence.
Chain of Protein kinase 7 (PK7), Plasmodium falciparum 3D7 (PF3D7_0213400) (Q7YTF7 1-343): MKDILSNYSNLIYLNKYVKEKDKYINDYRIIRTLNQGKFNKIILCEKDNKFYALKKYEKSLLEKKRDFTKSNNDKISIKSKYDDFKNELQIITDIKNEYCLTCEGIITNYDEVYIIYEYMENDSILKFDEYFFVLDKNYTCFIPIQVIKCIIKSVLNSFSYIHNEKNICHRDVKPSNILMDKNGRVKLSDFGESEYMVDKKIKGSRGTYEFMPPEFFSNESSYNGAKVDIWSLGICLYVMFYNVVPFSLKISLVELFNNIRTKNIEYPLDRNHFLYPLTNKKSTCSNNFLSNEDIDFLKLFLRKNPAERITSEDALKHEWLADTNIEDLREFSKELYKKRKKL
The target in assay [8] is Calcium-dependent protein kinase 4 (Plasmodium falciparum (isolate 3D7)) (UniProt Q8IBS5). Nature of the assay: PfCDPK4 kinase inhibitors, biochemical, TCAMS library (AID 1159588; cut-off not given, nearly all actives have IC50 up to about 0.91 µM). As to conditions: recombinant PfCDPK4, Kinase-Glo ATP depletion luminescence.
Chain of Calcium-dependent protein kinase 4 (Plasmodium falciparum (isolate 3D7)) (Q8IBS5 whole entry, looked up): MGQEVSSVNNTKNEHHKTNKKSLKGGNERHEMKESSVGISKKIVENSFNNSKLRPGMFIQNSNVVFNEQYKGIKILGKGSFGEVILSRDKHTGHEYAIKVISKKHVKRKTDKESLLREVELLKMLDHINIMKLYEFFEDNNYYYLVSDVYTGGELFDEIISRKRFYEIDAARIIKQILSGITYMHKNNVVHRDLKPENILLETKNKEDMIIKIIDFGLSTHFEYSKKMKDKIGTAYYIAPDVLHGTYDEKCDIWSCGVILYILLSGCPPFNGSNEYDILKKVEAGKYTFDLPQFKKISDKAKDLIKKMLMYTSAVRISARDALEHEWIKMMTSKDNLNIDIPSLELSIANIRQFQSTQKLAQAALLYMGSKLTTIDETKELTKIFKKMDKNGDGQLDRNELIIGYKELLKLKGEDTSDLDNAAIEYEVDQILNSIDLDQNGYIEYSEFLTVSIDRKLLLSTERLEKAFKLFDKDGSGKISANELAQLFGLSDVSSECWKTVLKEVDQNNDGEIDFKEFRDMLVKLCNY

Chain of Calcium-dependent protein kinase 1 (Plasmodium falciparum (isolate 3D7)) (P62344 whole entry, looked up): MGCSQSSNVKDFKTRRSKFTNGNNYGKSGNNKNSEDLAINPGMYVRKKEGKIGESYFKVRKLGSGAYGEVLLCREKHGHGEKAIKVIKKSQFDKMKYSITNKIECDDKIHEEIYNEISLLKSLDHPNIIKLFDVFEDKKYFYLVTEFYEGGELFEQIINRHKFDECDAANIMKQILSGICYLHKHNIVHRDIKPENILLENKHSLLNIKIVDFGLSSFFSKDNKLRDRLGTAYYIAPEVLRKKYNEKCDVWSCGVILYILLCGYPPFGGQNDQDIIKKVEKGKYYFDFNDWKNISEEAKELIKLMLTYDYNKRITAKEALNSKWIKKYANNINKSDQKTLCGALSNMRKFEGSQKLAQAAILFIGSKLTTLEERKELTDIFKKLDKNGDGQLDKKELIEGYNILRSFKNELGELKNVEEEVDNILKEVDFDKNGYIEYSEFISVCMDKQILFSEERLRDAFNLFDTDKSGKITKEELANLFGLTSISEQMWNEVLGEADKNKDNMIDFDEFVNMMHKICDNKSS

Turning to `COc1ccc(CNCc2ccsc2)cc1-c1ccc(S(=O)(=O)NCCN2CCCC2)c(C)c1`, the values for the growth inhibition in assay [1] and in assay [4] were 43% and 85% (active), respectively. For the same compound, the inhibition in assay [2] is 49%; in assay [3], -1%. Moreover, the outcome in assay [5], in assay [6], in assay [7] and in assay [8] was inactive.
With `CCOc1cc2ncnc(Nc3ccc(OCc4ccccc4Br)c(OC)c3)c2cc1OCC`, the growth inhibition was 82% (active) in assay [1] and 100% (active) in assay [4]. The inhibition in assay [2] and in assay [3] was 1% each time. The outcome in assay [5], in assay [6], in assay [7] and in assay [8] was inactive.
Regarding `Oc1ccccc1CN1CCC2(CCCN(Cc3ccccc3F)C2)C1` (stereo not given), the growth inhibition was 83% (active) in assay [1] and 98% (active) in assay [4]. The inhibition is 13% in assay [2] and -2% in assay [3]. Moreover, the outcome in assay [5], in assay [6], in assay [7] and in assay [8] was inactive.
With `COc1ccc2nccc([C@@H](O)CN3CCC(NCCOc4ccccc4C(F)(F)F)CC3)c2c1`, the growth inhibition in assay [1] was 95% (active); in assay [4], 98% (active). Further, the inhibition is 2% in assay [2] and -5% in assay [3]. For the same compound, the outcome in assay [5], in assay [6], in assay [7] and in assay [8] was inactive.
For the compound `NC(=O)c1cc2nc(Nc3ccc(F)cc3)nc(Nc3ccc(S(N)(=O)=O)cc3)c2[nH]1`, the growth inhibition in assay [1] was 99% (active); in assay [4] it was 101% (active). For the same compound, the values for the inhibition in assay [2] and in assay [3] were 2% and 4%, respectively. Further, the outcome in assay [5], in assay [6], in assay [7] and in assay [8] was inactive.
On to `COCCNCc1ncsc1-c1ccc2c(Nc3ccc(Oc4ccccc4)cc3)ccnc2c1`, for which the growth inhibition in assay [1] was 93% (active); in assay [4], 91% (active). Further, the inhibition in assay [2] is 34%; in assay [3], -7%. Besides, the outcome in assay [5], in assay [6], in assay [7] and in assay [8] was inactive.
With `O=C(Cc1ccsc1)NCC(c1ccccc1Cl)c1c[nH]c2ccccc12` (stereo not given), the growth inhibition was 71% (active) in assay [1] and 86% (active) in assay [4]. For the same compound, the inhibition in assay [2] is 0%; in assay [3] it was -1%. The result in assay [5], in assay [6], in assay [7] and in assay [8] was inactive.
As to `CCn1c(Sc2ccc([N+](=O)[O-])c(C#N)c2)nnc1-c1cccc(Cl)c1`, the growth inhibition in assay [1] is 22%; in assay [4], 89% (active). Moreover, the inhibition was 8% in assay [2] and 2% in assay [3]. Further, the result in assay [5], in assay [6], in assay [7] and in assay [8] was inactive.
Take `Cc1cc(N2CCCC2)nc(Nc2ccc(NC(=O)Nc3ccccc3)cc2)n1`: the figures for the growth inhibition in assay [1] and in assay [4] were 100% (active) and 99% (active), respectively. Also, the inhibition in assay [2] was 35%; in assay [3], 1%. Moreover, the outcome in assay [5], in assay [6], in assay [7] and in assay [8] was inactive.
Consider `Cc1ccc(NC(=O)c2cc(Br)cc(N3CCC(N(C)C)CC3)c2)cc1F`, for which the figures for the growth inhibition in assay [1] and in assay [4] were 80% (active) and 100% (active), respectively. Moreover, the inhibition in assay [2] was 23%; in assay [3], -3%. The outcome in assay [5], in assay [6], in assay [7] and in assay [8] was inactive.
On to `Cc1ccccc1Cn1c(CN2CCC(C(=O)NC3CC3)CC2)cc2ccccc21`, for which the growth inhibition in assay [1] is 96% (active); in assay [4], 97% (active). The inhibition in assay [2] is 7%; in assay [3], -2%. The outcome in assay [5], in assay [6], in assay [7] and in assay [8] was inactive.
For `COc1cc(C=NNc2nc(Nc3ccccc3)nc(Nc3ccccc3)n2)ccc1OCc1ccccc1[N+](=O)[O-]`, the growth inhibition was 18% in assay [1] and 98% (active) in assay [4]. Also, the inhibition in assay [2] was 8%; in assay [3] it was 3%. Besides, the outcome in assay [5], in assay [6], in assay [7] and in assay [8] was inactive.
Turning to `CCN(CC)CCNc1ccnc2ccc3ccccc3c12`, the growth inhibition in assay [1] is 67% (active); in assay [4], 100% (active). For the same compound, the inhibition in assay [2] was 5%; in assay [3], 6%. Moreover, the result in assay [5], in assay [6], in assay [7] and in assay [8] was inactive.
For `Cc1ccc(Nc2nc(C)cc(N3CCN(CCc4ccccc4)CC3)n2)cc1`, the growth inhibition is 6% in assay [1] and 93% (active) in assay [4]. In addition, the inhibition in assay [2] is 6%; in assay [3] it was -9%. For the same compound, the result in assay [5], in assay [6], in assay [7] and in assay [8] was inactive.
`CN1CCN(CCCNCc2cccc(-c3ccc(CNCCc4ccccc4)cc3)c2)CC1`: the growth inhibition in assay [1] was 20%; in assay [4], 100% (active). The figures for the inhibition in assay [2] and in assay [3] were 36% and -9%, respectively. Besides, the result in assay [5], in assay [6], in assay [7] and in assay [8] was inactive.
`CN(C)CC1CCCN1Cc1ccccc1-c1cnn(C)c(=O)c1Oc1ccc(F)cc1` (stereo not given): the growth inhibition is 19% in assay [1] and 91% (active) in assay [4]. For the same compound, the inhibition in assay [2] is 29%; in assay [3] it was 2%. Moreover, the outcome in assay [5], in assay [6], in assay [7] and in assay [8] was inactive.
Consider `COc1cccc(C2CCN(CCN3CCC(CNC(=O)c4ccc(-c5ccc(C(F)(F)F)cc5)cc4)CC3)CC2)c1`, for which the growth inhibition in assay [1] was 42%; in assay [4] it was 100% (active). For the same compound, the inhibition in assay [2] is 41%; in assay [3] it was -2%. Moreover, the outcome in assay [5], in assay [6], in assay [7] and in assay [8] was inactive.
For `Nc1cccc(C=CC(=O)Nc2ccnc3ccccc23)c1`, the growth inhibition is 60% (active) in assay [1] and 98% (active) in assay [4]. Moreover, the inhibition is 7% in assay [2] and -1% in assay [3]. In addition, the result in assay [5], in assay [6], in assay [7] and in assay [8] was inactive.
Take `COc1ccc(N2CCN(CCCCNC(=O)c3ccc(NC(=O)c4ccc(Cl)c(Cl)c4)cc3)CC2)c(OC)c1`: the growth inhibition in assay [1] is 98% (active); in assay [4], 101% (active). Besides, the inhibition was 23% in assay [2] and 4% in assay [3]. For the same compound, the outcome in assay [5], in assay [6], in assay [7] and in assay [8] was inactive.
With `Cc1noc(-c2ccc3c(c2)CCN(CCC2CCC(NC(=O)c4cc5ccccc5[nH]4)CC2)CC3)n1` (stereo not given), the growth inhibition was 41% in assay [1] and 99% (active) in assay [4]. Also, the inhibition in assay [2] was 21%; in assay [3], -7%. In addition, the result in assay [5], in assay [6], in assay [7] and in assay [8] was inactive.

By inhibition is commonly meant the change of the read-out against control, counted positive when it falls.
